Each structure is given as a SMILES string. The whole screen tested about 360,000 compounds, of which about 16,000 (4.4%) were called active. Inconclusive results (about 9%) are left out. This excerpt belongs to a sample that is enriched for actives. Unmarked numbers belong to inactive results. The call rests on the fitted dose curve; in most records, active means well fitted inhibition curve with a large enough effect; inconclusive means small, poorly fitted or top-dose-only effect; inactive means no such curve, though single readings can be large or run the other way.

The text below walks through data of PubChem BioAssay AID504333 (National Center for Advancing Translational Sciences (NCATS), 2011).
On the % scale 0 is the no-effect control and ±100 the full control effect; potency means the concentration at half of the fitted maximal effect.

Chain of Bromodomain adjacent to zinc finger domain protein 2B (Homo sapiens) (Q9UIF8 whole entry, looked up, the tested form may be a part): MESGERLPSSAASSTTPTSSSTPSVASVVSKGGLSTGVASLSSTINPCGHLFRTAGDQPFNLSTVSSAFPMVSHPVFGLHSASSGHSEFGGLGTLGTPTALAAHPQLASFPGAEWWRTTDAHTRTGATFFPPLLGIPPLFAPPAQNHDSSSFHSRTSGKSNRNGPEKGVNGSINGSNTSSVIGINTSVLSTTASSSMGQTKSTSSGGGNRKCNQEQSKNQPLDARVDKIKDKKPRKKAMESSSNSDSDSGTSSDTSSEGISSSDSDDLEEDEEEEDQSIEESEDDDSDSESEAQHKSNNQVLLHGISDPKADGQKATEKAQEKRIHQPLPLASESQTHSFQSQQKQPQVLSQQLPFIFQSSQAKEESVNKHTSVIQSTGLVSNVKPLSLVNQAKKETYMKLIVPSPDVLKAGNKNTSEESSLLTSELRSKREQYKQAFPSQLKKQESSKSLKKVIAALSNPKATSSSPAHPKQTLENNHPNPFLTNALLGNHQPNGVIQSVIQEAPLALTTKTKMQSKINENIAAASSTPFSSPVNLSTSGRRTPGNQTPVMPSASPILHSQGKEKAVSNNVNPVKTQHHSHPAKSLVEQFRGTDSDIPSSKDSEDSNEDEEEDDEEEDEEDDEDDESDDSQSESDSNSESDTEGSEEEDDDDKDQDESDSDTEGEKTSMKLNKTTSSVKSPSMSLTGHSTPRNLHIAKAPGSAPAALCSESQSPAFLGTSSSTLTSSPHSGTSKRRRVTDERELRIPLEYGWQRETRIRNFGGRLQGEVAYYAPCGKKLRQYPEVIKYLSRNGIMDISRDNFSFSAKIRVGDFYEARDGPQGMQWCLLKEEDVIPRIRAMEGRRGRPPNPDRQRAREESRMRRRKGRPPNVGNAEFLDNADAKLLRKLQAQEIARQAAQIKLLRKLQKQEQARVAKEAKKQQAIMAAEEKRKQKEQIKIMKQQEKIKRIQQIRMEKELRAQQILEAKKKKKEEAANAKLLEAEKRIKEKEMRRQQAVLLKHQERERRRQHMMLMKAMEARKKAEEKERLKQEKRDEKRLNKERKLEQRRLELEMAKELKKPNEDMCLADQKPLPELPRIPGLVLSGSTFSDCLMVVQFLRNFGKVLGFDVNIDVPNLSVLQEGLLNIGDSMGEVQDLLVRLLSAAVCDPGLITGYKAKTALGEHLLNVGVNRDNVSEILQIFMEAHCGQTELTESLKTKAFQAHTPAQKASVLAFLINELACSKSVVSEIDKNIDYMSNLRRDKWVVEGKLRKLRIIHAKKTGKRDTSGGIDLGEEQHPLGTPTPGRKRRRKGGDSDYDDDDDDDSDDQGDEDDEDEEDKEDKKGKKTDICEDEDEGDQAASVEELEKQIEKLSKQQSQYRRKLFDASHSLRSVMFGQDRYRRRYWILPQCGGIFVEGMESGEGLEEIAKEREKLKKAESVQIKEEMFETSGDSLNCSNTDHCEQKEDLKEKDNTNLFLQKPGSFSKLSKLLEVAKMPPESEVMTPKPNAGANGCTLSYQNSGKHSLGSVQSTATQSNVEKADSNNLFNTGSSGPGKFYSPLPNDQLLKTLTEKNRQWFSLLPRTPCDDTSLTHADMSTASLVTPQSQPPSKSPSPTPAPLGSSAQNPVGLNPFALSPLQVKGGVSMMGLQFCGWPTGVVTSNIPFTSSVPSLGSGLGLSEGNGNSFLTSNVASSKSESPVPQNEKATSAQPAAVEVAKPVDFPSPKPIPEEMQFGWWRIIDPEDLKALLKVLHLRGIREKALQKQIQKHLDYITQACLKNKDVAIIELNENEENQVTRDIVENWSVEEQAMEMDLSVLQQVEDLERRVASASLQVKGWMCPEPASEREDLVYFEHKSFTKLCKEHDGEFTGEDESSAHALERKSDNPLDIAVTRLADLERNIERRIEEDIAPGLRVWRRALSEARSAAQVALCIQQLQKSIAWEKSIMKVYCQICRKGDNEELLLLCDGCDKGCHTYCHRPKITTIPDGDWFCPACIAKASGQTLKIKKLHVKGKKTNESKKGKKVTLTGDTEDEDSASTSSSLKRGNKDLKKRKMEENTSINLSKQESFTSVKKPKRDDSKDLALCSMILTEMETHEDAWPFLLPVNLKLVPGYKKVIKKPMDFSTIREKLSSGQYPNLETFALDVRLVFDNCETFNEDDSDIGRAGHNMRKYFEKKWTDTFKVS

This test addresses Bromodomain adjacent to zinc finger domain protein 2B (Homo sapiens) (UniProt Q9UIF8). The test is described as follows: qHTS Assay for Inhibitors of BAZ2B. Further: nearly all actives have a fitted effect of over 60% in size. The conditions noted are these: AlphaScreen BAZ2B-H3K14Ac peptide displacement; series mostly up to 114 µM; activity change, negative = inhibition: at the top concentration. The gist of the method:
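Protein-peptide AlphaScreen: BAZ2B 50 nM, b-H3K14Ac 50 nM, 1x PBS pH 7.4 + 0.01% Tween-20. Preincubation 30 min RT; cpd 30 min RT (top 110 uM); beads 20 min RT, light-protected.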
Regarding `COc1ccc2c(c1)c(N1CCCC1=O)c(C(=O)Nc1ccc(OC)c(Cl)c1)n2C`, the “activity change, negative = inhibition” value is -34.8%.
Take `CCn1c2ccccc2c2nnc(SCC(=O)O)nc21`: the “activity change, negative = inhibition” value was -5.77%.
Still for that read-out and setting: then `CCCCN1C(=O)C(C)=C(C)C1OCCc1ccc(OC)c(OC)c1` (stereo not given), with 13.3%.
Still for that read-out and setting: then `Cc1ccc2oc3c(c(=O)c2c1)C(c1ccc([N+](=O)[O-])cc1)N(CCCN1CCOCC1)C3=O` (stereo not given), with -0.558%.
`Cc1ccc(C)n1-c1nnc(N2CCC(C(=O)NCc3ccccc3Cl)CC2)s1`: the “activity change, negative = inhibition” value was -14.5%.
Still for that read-out and setting: in the case of `Cc1nc2nc(SCC(=O)N(Cc3ccccc3)C(C)C)nn2c(C)c1Cc1ccccc1Cl` it was -18.1%.
For the compound `Cc1cccc(N2CCN(C(=O)/C=C/c3ccco3)CC2)c1C`, the Potency is 50.1 µM (active).
Regarding `O=C(CSc1nc2ccccc2c(=O)[nH]1)Nc1nc(-c2ccc(Br)cc2)cs1`, the Potency is 79.4 µM (active).
Turning to `Cc1cccc(N2CCN(Cc3c(C)n(C)n(-c4ccccc4)c3=O)CC2)c1C`, the “activity change, negative = inhibition” value was 5.93%.
Still for that read-out and setting: in the case of `CCOc1ccccc1CNC(=O)C1CCCN(S(=O)(=O)c2ccc3c(ccn3C)c2)C1` (stereo not given) it was -3.49%.
Same read-out and setting: in the case of `O=C(c1ccc2c(c1)N(Cc1ccccc1)C(=O)c1ccccc1S2(=O)=O)N1CCC(Cc2ccccc2)CC1` it was -17.7%.
In the case of `Cc1ccc(S(=O)(=O)N2CCN(Cc3cccc(C)c3O)CC2)cc1`, the “activity change, negative = inhibition” value is 11.2%.
Consider `Cc1cc(C(=O)N/N=C/c2cc([N+](=O)[O-])cc(C)c2O)n[nH]1`, for which the Potency is 25.1 µM (active).
As to `COc1ccc2c(c1)C=C(C(=O)NCc1cc(Br)ccc1OC)CO2`, the “activity change, negative = inhibition” value was -25.9%.
On to `CC(NC(=O)c1ccco1)C(=O)Nc1nc(-c2ccccn2)cs1` (stereo not given), for which the Potency was 22.4 µM (active).
Consider `C(=N\Nc1ccc2ccccc2n1)/c1ccc2c(c1)OCO2`, for which the Potency was 50.1 µM (active).
As to `Cc1ccccc1CN1CCC(CNC(=O)c2c(C)oc3ncnc(N4CCCCC4)c23)CC1`, the activity change, negative = inhibition was 1.59% [at 57.1 µM].
Regarding `COc1ccc(C2C(C(C)=O)=C(O)C(=O)N2CCc2c[nH]c3ccccc23)cc1` (stereo not given), the Potency was 56.2 µM (active).
Regarding `CCOc1ccc(CNC(=O)C2CCCN(S(=O)(=O)N(CC)c3ccc(OCC)cc3)C2)cc1` (stereo not given), the “activity change, negative = inhibition” value was -10.5%.
Consider `CN1OC(COC(=O)c2ccc(Cl)cc2)CC1c1ccccc1` (stereo not given), for which the “activity change, negative = inhibition” value was 58.4%.
Still for that read-out and setting: in the case of `CCOC(=O)c1cc(NC(=O)c2ccc(F)cc2)c(=O)n2c1oc1ccccc12` it was -12%.
Take `COc1ccc(CNC(=O)Cc2ccc(-c3ccccc3)cc2)cc1OC`: the “activity change, negative = inhibition” value was -25%.
On to `COc1ccc(C(=O)N2CCC(c3nc4ccccc4o3)CC2)cc1`, for which the “activity change, negative = inhibition” value was -8.77%.
On the same count and under the same terms, then `COc1ccc(/C=C(\C#N)c2c[nH]c3ccccc23)cc1`, with 3.05%; and `CCOc1cc(/C=C2\SC(N3CCCCC3)=NC2=O)ccc1O`, with 4.95%.
On the same count and under the same terms, then `COc1ccc(-c2nnc(SCC(=O)Nc3ccccc3C)o2)cc1OC`, with -0.905%.
Same read-out and setting: then `CCCCn1c(=O)c(CCC(=O)OCC(=O)Nc2ccc(C)c(Cl)c2)nc2ccccc21`, with -7.31%; and `Brc1ccc(-c2csc(N/N=C/c3ccc4c(c3)OCO4)n2)cc1`, with -0.146%; and `COc1ccc(NC(=O)c2sc(N)nc2-c2ccccc2)cc1`, with -2.58%.
`Clc1ccc(CSc2nncn3c2cc2occc23)cc1`: the Potency was 44.7 µM (active).
On to `COc1ccc(-c2nc(S(=O)(=O)c3ccccc3)c(N3CCCCC3)o2)cc1`, for which the “activity change, negative = inhibition” value is 1.28%.
`Cc1ccc(-c2nn(-c3ccccc3)cc2/C=C2\SC(=S)N(CCCCCC(=O)O)C2=O)o1`: the Potency is 6.31 µM (active).
`COc1cccc(C(=O)NNS(=O)(=O)c2ccc(F)cc2)c1`: the “activity change, negative = inhibition” value is 8.36% [at 0.457 µM].
For the compound `COc1ccc(N2CCN(Cc3nnc(-c4ccccc4)o3)CC2)cc1`, the “activity change, negative = inhibition” value is -35.9%.
On the same count and under the same terms, in the case of `O=C(Nc1nc2c(s1)CCCC2)c1ccccc1F` it was -17.9%.
Same read-out and setting: in the case of `COc1ccccc1CNC(=O)c1ccccc1NC(=O)c1nsc2ccccc12` it was -2.42%.
The same measure, in the same setting: in the case of `Cc1ccc(C(=O)Nc2c(C(=O)NC(C)(C)C)oc3ccccc23)cc1` it was 11% [at 57.1 µM]; in that of `Cc1ccc(Nc2nnc(-c3ccc(C)c(S(=O)(=O)N4CCCCC4)c3)c3ccccc23)cc1`, 8.32%.
On to `O=C(OCc1cc(=O)n2nc(C3CC3)sc2n1)c1ccccc1Cl`, for which the “activity change, negative = inhibition” value is -7.57%.
As for `Cc1ccccc1CNC(=O)CCc1cn(Cc2ccccc2C)c2ccccc12`, the “activity change, negative = inhibition” value was -10.3%.
In the case of `Cc1ccccc1NC(=O)c1cc(S(=O)(=O)Nc2cccc(C(=O)O)c2)ccc1Cl`, the “activity change, negative = inhibition” value is -0.0282%.
Take `CCc1ccc(CNC(=O)C2CCN(c3nn4cc(-c5ccc(F)cc5)nc4s3)CC2)cc1`: the “activity change, negative = inhibition” value is 2.3%.
Same read-out and setting: in the case of `Cc1c(-c2cccc(NC(=O)C(C)(C)C)c2)nc2ncccn12` it was 6.49%.
Same read-out and setting: then `Cc1nn(-c2ccccc2)c(-n2cccc2)c1C(=O)O`, with 3.55%.
Take `N/C(=N\OC(=O)Cc1ccccc1[N+](=O)[O-])c1ccc(Br)cc1`: the “activity change, negative = inhibition” value is -23.2%.
For the compound `Cc1cs/c(=N\N=C\c2ccc(O)cc2)n1Cc1ccco1`, the Potency was 44.7 µM (active).
`Cc1ccc(S(=O)(=O)n2nc(-c3ccc(Cl)cc3)nc2NCc2ccccc2)cc1`: the “activity change, negative = inhibition” value was 3.65%.
The same measure, in the same setting: then `Fc1ccc(N2CCN(Cc3cnc(Oc4ccc(Br)cc4)s3)CC2)cc1`, with -9.51%.
Turning to `Cn1cccc1/C=C1\SC(=S)N(NC(=O)c2ccc(Cl)cc2)C1=O`, the Potency was 12.6 µM (active).
As for `CC(=O)Nc1ccc(S(=O)(=O)N2CCN(c3ccccc3)CC2)cc1`, the “activity change, negative = inhibition” value was 0.312%.
